Results filed as inconclusive are left out. Activity calls are given as the source filed them. Calls follow the shape of the dose curve; as a rule, active = well fitted curve in the direction sought with a large enough effect; inconclusive = small, poorly fitted or top-dose-only effect, or another doubt; inactive = no such curve, though single readings can be large; an effect the other way counts as inactive or inconclusive.
Tests used:
[1] = Cellular Toxicity (caspase-3) MRC-5 (AID 659);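 also: 0% = DMSO basal and 100% = 10 µM staurosporine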
Procedure, shortened: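 Luminescent Caspase-Glo 3/7 read-out (1 h, room temperature) after a 16 h, 37 °C compound exposure of MRC-5 lung fibroblasts at 1500 cells/well. Concentration-response AC50 from Hill equation; 0% DMSO, 100% 10 uM staurosporine.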

[2] = Cellular Toxicity (caspase-3) Mesangial (AID 660);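 also: combined caspase 3 and 7 activity read by Caspase-Glo luminescence; cells exposed to compound for 16 h before the caspase read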
Procedure, shortened: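 Luminescent Caspase-Glo 3/7 readout (aminoluciferin substrate cleavage, 20 min RT) after 16 h compound exposure at 37 °C of normal human mesangial cells. Signal increase normalized between DMSO basal and 100 uM tamoxifen; Hill-equation AC50.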

[3] = Cellular Toxicity (caspase-3) SK-N-SH (AID 661);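 also: cells exposed to compound for 16 hours; 0% = DMSO basal and 100% = 10 µM staurosporine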
Procedure, shortened: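 Luminescent Caspase-Glo 3/7 read-out after 16 hr compound exposure of SK-N-SH neuroblastoma cells at 37 °C. Signal increase normalized to DMSO (basal) and 10 uM staurosporine (100%); AC50 from Hill equation fits of qHTS concentration-response data.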

[4] = Cellular Toxicity (caspase-3) H-4-II-E (AID 663); details: Potency: caspase-3 activation;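 also: cells exposed to compound for 16 hr before readout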
Procedure, shortened: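 Caspase 3/7 activation measured by luminescent aminoluciferin substrate cleavage after 16 hr compound treatment of H-4-II-E cells in complete medium. Increase normalized between DMSO (basal) and 100 uM tamoxifen (100%); Hill-equation AC50 from concentration-response.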

[5] = Cellular Toxicity (caspase-3) Hek293 (AID 664); details: HEK293 caspase-3 activation, DMSO = 0%, 100 µM tamoxifen = 100%; at 92.2 µM (top of the series);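 also: cells exposed to compound for 16 h at 37 °C before readout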
Procedure, shortened: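 Luminescent Caspase-Glo 3/7 readout (aminoluciferin release) in HEK293 cells after 16 h compound treatment, 37 °C. Normalization: DMSO = basal, 100 uM tamoxifen = 100% stimulation. Concentration-response fitted with standard Hill equation for AC50.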

[6] = Cellular Toxicity (caspase-3) N2a (AID 665);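 also: compound exposure lasted 16 h at 37 °C before readout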
Procedure, shortened: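 Luminescent Caspase-Glo 3/7 readout in N2a mouse neuroblastoma cells after 16 h compound exposure at 37 °C. Signal scaled to DMSO (basal) and 10 uM staurosporine (100%). Concentration-response fitted with Hill equation for AC50.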

[7] = Cellular Toxicity (caspase-3) Renal Proximal Tubule (AID 667); details: Potency: caspase-3 activation;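 also: cells exposed to compound for 16 hours at 37 °C before detection; 0% = DMSO basal and 100% = 10 µM staurosporine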
Procedure, shortened: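 AC50 derived by standard Hill fit of concentration-response data, normalized between DMSO basal and 10 uM staurosporine as 100% stimulation. Cells: primary rat kidney proximal tubule, 16 h treatment at 37 °C.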

[8] = molecular target: Cytochrome P450 2C9 (Homo sapiens) (UniProt P11712); assay: qHTS Assay for Inhibitors and Substrates of Cytochrome P450 2C9 (AID 883); also: % is scaled to controls: 0 for no effect and ±100 for the full control effect; nearly all actives have a fitted effect of over 60% in size
Cytochrome P450 2C9 (Homo sapiens), sequence (P11712 whole entry, looked up): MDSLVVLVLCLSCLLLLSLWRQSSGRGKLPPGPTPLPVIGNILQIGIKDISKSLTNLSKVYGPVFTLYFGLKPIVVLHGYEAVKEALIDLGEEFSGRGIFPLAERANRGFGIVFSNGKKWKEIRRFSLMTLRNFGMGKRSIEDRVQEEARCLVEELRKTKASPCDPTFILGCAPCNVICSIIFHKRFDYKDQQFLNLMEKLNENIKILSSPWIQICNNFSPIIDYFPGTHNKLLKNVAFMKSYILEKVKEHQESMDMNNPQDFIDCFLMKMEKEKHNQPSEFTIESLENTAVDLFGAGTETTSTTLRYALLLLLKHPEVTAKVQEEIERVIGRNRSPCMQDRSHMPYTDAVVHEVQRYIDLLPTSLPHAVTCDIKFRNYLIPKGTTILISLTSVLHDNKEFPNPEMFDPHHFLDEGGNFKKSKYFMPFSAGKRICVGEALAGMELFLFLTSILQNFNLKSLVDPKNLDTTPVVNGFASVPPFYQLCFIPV
Procedure, shortened: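 Turnover of Luciferin-H (100uM, KM) by 10nM human CYP2C9 was measured over 60 min at 37C with NADPH regeneration; inhibitors and some substrates reduce luminescence. Data normalized to sulphaphenazole 57uM.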

[9] = molecular target: Cytochrome P450 3A4 (Homo sapiens) (UniProt P08684); assay: qHTS Assay for Activators of Cytochrome P450 3A4 (AID 885); also: nearly all actives have a fitted effect of over 65% in size
Cytochrome P450 3A4 (Homo sapiens), sequence (P08684 whole entry, looked up): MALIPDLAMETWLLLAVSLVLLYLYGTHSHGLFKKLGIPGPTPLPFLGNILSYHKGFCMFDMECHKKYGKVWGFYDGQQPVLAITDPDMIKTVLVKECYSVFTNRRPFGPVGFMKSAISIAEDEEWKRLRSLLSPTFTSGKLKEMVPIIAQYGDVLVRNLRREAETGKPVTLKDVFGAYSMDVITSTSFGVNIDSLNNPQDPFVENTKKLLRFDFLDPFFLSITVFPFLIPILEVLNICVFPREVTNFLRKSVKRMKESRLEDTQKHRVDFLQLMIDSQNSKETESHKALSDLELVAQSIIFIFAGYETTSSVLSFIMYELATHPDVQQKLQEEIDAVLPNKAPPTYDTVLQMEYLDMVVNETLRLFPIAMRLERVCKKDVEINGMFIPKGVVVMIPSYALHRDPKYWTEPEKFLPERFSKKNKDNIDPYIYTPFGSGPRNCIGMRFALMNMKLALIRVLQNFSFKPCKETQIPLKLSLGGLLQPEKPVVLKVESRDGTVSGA
Procedure, shortened: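 Luminescent readout of luciferin formed from 25 uM Luciferin-PPXE (KM level) by 20 nM CYP3A4 in 200 mM KPO4, with 60 min NADPH-driven reaction at room temperature after 10 min compound exposure. Ketoconazole (57 uM) defined 100% inhibition.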

[10] = molecular target: Cytochrome P450 2C19 (Homo sapiens) (UniProt P33261); assay: qHTS Assay for Inhibitors and Substrates of Cytochrome P450 2C19 (AID 899); also: % is scaled to controls: 0 for no effect and ±100 for the full control effect; nearly all actives have a fitted effect of over 60% in size
Cytochrome P450 2C19 (Homo sapiens), sequence (P33261 whole entry, looked up): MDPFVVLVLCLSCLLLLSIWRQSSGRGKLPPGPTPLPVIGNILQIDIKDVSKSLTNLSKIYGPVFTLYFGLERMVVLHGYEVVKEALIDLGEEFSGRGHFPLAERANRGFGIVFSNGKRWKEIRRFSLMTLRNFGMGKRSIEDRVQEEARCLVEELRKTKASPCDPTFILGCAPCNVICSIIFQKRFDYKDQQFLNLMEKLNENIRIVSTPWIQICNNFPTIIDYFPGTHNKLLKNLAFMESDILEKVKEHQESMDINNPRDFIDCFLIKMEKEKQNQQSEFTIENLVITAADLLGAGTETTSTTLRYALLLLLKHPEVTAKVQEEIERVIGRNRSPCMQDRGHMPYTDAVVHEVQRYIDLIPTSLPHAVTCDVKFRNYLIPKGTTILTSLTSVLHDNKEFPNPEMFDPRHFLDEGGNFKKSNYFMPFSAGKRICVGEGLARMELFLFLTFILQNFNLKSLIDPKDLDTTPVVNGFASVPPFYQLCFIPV
Procedure, shortened: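 Reactions contain 5nM enzyme, 10uM Luciferin-H EGE (KM) and 50mM KPO4; compound preincubates 10 min at 37C, NADPH regeneration starts turnover for 60 min. Luminescence after detection reagent gives activity.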

[11] = Cell Viability - LYMP2-001 (AID 921);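 also: cells exposed to compound for 24 h at 37 °C; 0% = DMSO only and full inhibition = tetraoctylammonium bromide control wells; nearly all actives have a fitted effect of over 70% in size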
Procedure, shortened: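 Steps: seed 2500 lymphoblastoid cells/well; 5 hr, 37 C; add compound; 24 hr, 37 C; CellTiter-Glo reagent, 30 min room temperature; read luminescence. Concentration-response modeled by Hill equation for AC50.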

[12] = MultiTox-Fluor Cytotoxicity Assay - LYMP1-001 - Dead Cells (AID 946)
Procedure, shortened: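 Cytotoxicity as increased dead-cell protease fluorescence (bis-AAF-R110, 485/520 nm), read 60 min after MultiTox-Fluor reagent. Human lymphoblastoid line exposed 16 h; Hill-fitted AC50, with DMSO as 0% and 15 uM tetraoctylammonium bromide as 100%.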

[13] = Cell Viability - LYMP1-002 - Assay at 16 hr (AID 948);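 also: 0% = DMSO alone and full effect = 92 µM tetraoctylammonium bromide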
Procedure, shortened: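 Seed 2500 LYMP1-002 cells per well in complete medium and hold 5 hr at 37 C. Add compound across a concentration series and incubate 16 hr at 37 C. Add CellTiter-Glo, wait 30 min at room temperature, read luminescence.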

[14] = MultiTox-Fluor Cytotoxicity Assay - LYMP1-002 - Live Cells (AID 955);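 also: cells exposed to compound for 16 hours; % is scaled to controls: 0 for no effect and ±100 for the full control effect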
Procedure, shortened: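 LYMP1-002 lymphoblastoid cells; 2500 cells/well; 16 hr compound exposure, 37 C; MultiTox-Fluor reagent 60 min RT; live-cell fluorescence Ex/Em=405/510; qHTS concentration-response, Hill-equation AC50; tetraoctylammonium bromide positive control.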

[15] = MultiTox-Fluor Cytotoxicity Assay - LYMP1-003 - Dead Cells (AID 961); also: nearly all actives have a fitted effect of over 70% in size
Procedure, shortened: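 Dead-cell protease release, detected as bis-AAF-R110 fluorescence at 485/520 nm, was measured in LYMP1-003 cells after 16 h compound treatment at 37 C. AC50 values came from Hill-modeled qHTS curves normalized to DMSO (0%) and 15 uM tetraoctylammonium bromide (100%).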

[16] = MultiTox-Fluor Cytotoxicity Assay - LYMP1-003 - Live Cells (AID 962);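 also: cells exposed to compound for 16 hours at 37 °C; 0% = DMSO only and full loss = 92 µM tetraoctylammonium bromide; cytotoxic hits lower the live-cell protease signal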
Procedure, shortened: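 Readout: live-cell fluorescence (Ex/Em=405/510) from GF-AFC cleavage after 60 min MultiTox-Fluor reagent at room temperature. Lymphoblastoid LYMP1-003 cells, 16 hr compound treatment, 37 C. Concentration-response fitted to standard Hill equation for AC50.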

[17] = Cell Viability - LYMP1-003 - Assay at 24 hr (AID 963);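 also: plate controls were DMSO only for no effect and tetraoctylammonium bromide positive control for full effect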
Procedure, shortened: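 CellTiter-Glo luminescence (intracellular ATP) read after 24 hr, 37 C compound exposure of 2500 LYMP1-003 human lymphoblastoid cells/well in complete medium; qHTS concentration series; AC50 via standard Hill equation.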

[18] = Cell Viability - LYMP1-003 - Assay at 40 hr (AID 964); also: % is scaled to controls: 0 for no effect and ±100 for the full control effect; nearly all actives have a fitted effect of over 60% in size
Procedure, shortened: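 LYMP1-003 lymphoblastoid cells, 2500/well; 5 hr preincubation, 40 hr compound exposure, 37 C; CellTiter-Glo 30 min RT; luminescence; Hill-fit AC50. Positive control tetraoctylammonium bromide.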

[19] = Cell Viability - LYMP2-003 (AID 965);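 also: cells exposed to compounds for 24 h before reading; 0% = DMSO only and full effect = 92 µM tetraoctylammonium bromide; nearly all actives have a fitted effect of over 50% in size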
Procedure, shortened: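 Seed 2500 lymphoblastoid cells/well; incubate 5 hr, 37 C; add compounds; incubate 24 hr, 37 C; add CellTiter-Glo, 30 min RT; read luminescence. AC50 from Hill fit.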

[20] = Cell Viability - LYMP2-005 (AID 967);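 also: cells exposed to compound for 24 h at 37 °C; plate controls were DMSO only for no effect and 92 µM tetraoctylammonium bromide control for full effect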
Procedure, shortened: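 Acute cytotoxicity is scored as a concentration-dependent drop in intracellular ATP in human lymphoblastoid LYMP2-005 cells after 24 h compound treatment. ATP is quantified by luciferase luminescence, and AC50 is derived by Hill-equation modelling.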

[21] = Cell Viability - LYMP2-009 (AID 968);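 also: cells exposed to compound for 24 h at 37 °C; 0% = DMSO alone and the full-kill end = tetraoctylammonium bromide at 92 µM; nearly all actives have a fitted effect of over 55% in size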
[22] = Cell Viability - LYMP2-011 (AID 969);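 also: cells exposed to compound for 24 hours; 0% = DMSO only and full inhibition = 92 µM tetraoctylammonium bromide; nearly all actives have a fitted effect of over 60% in size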
Procedure, shortened: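 Luminescent ATP read-out (CellTiter-Glo, 30 min RT) after 24 hr compound exposure at 37 C in human lymphoblastoid cells, 2500 cells/well. Decreasing ATP indicates cytotoxicity; AC50 from standard Hill fit.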

[23] = Cell Viability - LYMP2-013 (AID 970);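 also: cells exposed to compound for 24 h at 37 °C; 0% = DMSO only and full inhibition = tetraoctylammonium bromide control; nearly all actives have a fitted effect of over 55% in size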
Procedure, shortened: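 CellTiter-Glo luminescence (cellular ATP) read after 30 min at RT. Cells: human lymphoblastoid line, 2500/well, 24 hr compound exposure at 37 C. Tetraoctylammonium bromide positive control; AC50 via standard Hill fit of qHTS titrations.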

[24] = Cell Viability - LYMP2-015 (AID 971);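 also: 0% = DMSO only and full effect = 92 µM tetraoctylammonium bromide; nearly all actives have a fitted effect of over 55% in size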
Procedure, shortened: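 qHTS cytotoxicity: 2500 cells/well, 5 hr 37 C, compound 24 hr 37 C, CellTiter-Glo 30 min RT, luminescence. Loss of ATP = toxicity; AC50 via standard Hill fit.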

CC(CCC(=O)O)(c1ccc(O)cc1)c1ccc(O)cc1
inactive: outcome [1] | outcome [2] | outcome [3] | Potency [4] | caspase-3 activation [5] 1.18% | outcome [6] | Potency [7] | Potency [8] | Potency [9] | Potency [10] | Potency [11] | Potency [12] | Potency [13] | outcome [14] | Potency [15] | Potency [16] | Potency [17] | Potency [18] | Potency [19] | Potency [20] | Potency [21] | Potency [22] | Potency [23] | Potency [24]

— PubChem BioAssay (NCATS)
